Experimental findings from PubChem BioAssay (NCATS) are described below.

Test [1] deals with Aldehyde dehydrogenase, mitochondrial (Homo sapiens) (UniProt P05091). The test is described as follows: qHTS for Inhibitors of the Aldehyde Dehydrogenase Family (ALDH2) Validation screens (AID 2061302; active means well fitted inhibition curve with a large enough effect; title and protocol of this record describe different tests; further: potency means the concentration at half of the fitted maximal effect). In general terms: In qHTS, concentration-response curves come from the screen itself.
Test [2] shares this target. Description: qHTS for Inhibitors of the Aldehyde Dehydrogenase Family (ALDH2) Confirmatory screens (AID 2061303; active means well fitted inhibition curve with a large enough effect; title and protocol of this record describe different tests; further: nearly all actives have a fitted effect of over 45% in size; further: potency means the concentration at half of the fitted maximal effect).
The nature of test [3]: qHTS for Inhibitors of the Aldehyde Dehydrogenase Family (ALDH1A2, ALDH1A3, ALDH2, ALDH3A1) (AID 2061307). Further: nearly all actives have a fitted effect of over 50% in size. On Potency: test system not described further here; potency means the concentration at half of the fitted maximal effect.
The target in test [4] is Retinaldehyde dehydrogenase 3 (Homo sapiens) (UniProt P47895). The test is described as follows: qHTS for Inhibitors of the Aldehyde Dehydrogenase Family (ALDH1A3) Confirmatory screens (AID 2061311). Further: nearly all actives have a fitted effect of over 60% in size. Further: potency means the concentration at half of the fitted maximal effect.
Test [5] has the same target. Description: qHTS for Inhibitors of the Aldehyde Dehydrogenase Family (ALDH1A3) Validation screen (AID 2061312). Further: on the % scale 0 is the no-effect control and ±100 the full control effect; nearly all actives have a fitted effect of over 45% in size.
Test [6] addresses Retinal dehydrogenase 2 (Homo sapiens) (UniProt O94788). The test is described as follows: qHTS for Inhibitors of the Aldehyde Dehydrogenase Family (ALDH1A2) Confirmation screens (AID 2061314). Further: nearly all actives have a fitted effect of over 65% in size. Further: potency means the concentration at half of the fitted maximal effect.
For test [7], the target named is Aldehyde dehydrogenase 1A1 (Homo sapiens) (UniProt P00352). The test is described as follows: qHTS for Inhibitors of the Aldehyde Dehydrogenase Family (ALDH1A1) Confirmatory screens (AID 2061316). Further: nearly all actives have a fitted effect of over 65% in size. Further: potency means the concentration at half of the fitted maximal effect.
Test [8] in a line: BET inhibitor-based combinations targeting novel dependencies in MECOM-rearranged (r) AML: SET-2 cell line (AID 2202231). Further: nearly all actives have a fitted effect of over 35% in size. Further: potency means the concentration at half of the fitted maximal effect.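 On viability: plate controls were DMSO treated cells for no effect and wells without cells for full effect.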 Conditions: SET-2 AML cells viability, CellTiter-Glo luminescence, 48 h; viability: hits give low values, concentration not given here. In outline:
(§1)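 Luminescent ATP readout (CellTiter-Glo) after 48 hr drug exposure gives viability. Curves span 11 concentrations and are normalized to DMSO and empty wells. Activity is reported as area under the curve and its Z-transform within each cell line.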
(ATP-based viability assays read luminescence as a measure of living cells.)

Test [9] is described as follows: BET inhibitor-based combinations targeting novel dependencies in MECOM-rearranged (r) AML: OCI-AML3 cell line (AID 2202232). Further: nearly all actives have a fitted effect of over 35% in size. Further: potency means the concentration at half of the fitted maximal effect. Conditions: Potency: OCI-AML3 viability. The essentials: as §1
Test [10] can be described thus: BET inhibitor-based combinations targeting novel dependencies in MECOM-rearranged (r) AML: MV-4-11 cell line (AID 2202233). Further: nearly all actives have a fitted effect of over 45% in size. Further: potency means the concentration at half of the fitted maximal effect. The essentials:
(§2)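 Luminescent ATP readout (CellTiter-Glo, 15 min at room temperature) after 48 hr drug exposure gave viability. Dose-response curves, normalized to DMSO and empty-well controls, were summarized as area under the curve and its mean-centred Z-score.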

A short description of test [11]: BET inhibitor-based combinations targeting novel dependencies in MECOM-rearranged (r) AML: HNT-34 cell line (AID 2202234). Further: nearly all actives have a fitted effect of over 35% in size. Further: potency means the concentration at half of the fitted maximal effect. In outline:
as §2

A short description of test [12]: BET inhibitor-based combinations targeting novel dependencies in MECOM-rearranged (r) AML: UCSD-AML1 cell line (AID 2202235). Further: nearly all actives have a fitted effect of over 40% in size. Further: potency means the concentration at half of the fitted maximal effect. The essentials:
as §2

Test [13] can be described thus: BET inhibitor-based combinations targeting novel dependencies in MECOM-rearranged (r) AML: AML-191 cell line (AID 2202236; further: nearly all actives have a fitted effect of over 35% in size; further: potency means the concentration at half of the fitted maximal effect). In outline:
as §1

In test [14] the target is Aldehyde dehydrogenase, mitochondrial (Homo sapiens) (UniProt P05091). The test is described as follows: qHTS for Inhibitors of the Aldehyde Dehydrogenase Family (ALDH2) Primary screen (AID 2061308).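 Further: plate controls were vehicle for no effect and reference inhibitor for full effect; nearly all actives have a fitted effect of over 55% in size.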
For test [15], the target named is Retinaldehyde dehydrogenase 3 (Homo sapiens) (UniProt P47895). The test is described as follows: qHTS for Inhibitors of the Aldehyde Dehydrogenase Family (ALDH1A3) Primary screen (AID 2061315).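 Further: plate controls were DMSO vehicle for no effect and reference inhibitor for full effect.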
Test [16] can be described thus: BET inhibitor-based combinations targeting novel dependencies in MECOM-rearranged (r) AML: AML-194 cell line (AID 2202237; further: nearly all actives have a fitted effect of over 40% in size; further: potency means the concentration at half of the fitted maximal effect). In outline:
as §1

Results filed as inconclusive are left out. A number with no mark means an inactive call. Activity calls are given as the source filed them. Unless noted, the call rests on the fitted dose curve; in most records, active means well fitted curve in the direction sought with a large enough effect; inconclusive means small, poorly fitted or top-dose-only effect, or another doubt; inactive means no such curve, though single readings can be large; an effect the other way counts as inactive or inconclusive.

As usually defined, the viability is a read-out of living cells in per cent, often relative to untreated cells. For `CC(C)NCC(O)c1ccc(O)c(O)c1` (centres undefined), the Potency result in test [1], in [2], in [3], in [4], in test [5] and in test [6] was “inactive” each time. In addition, the Potency result in test [7], in test [9], in [10], in test [11], in test [12] and in test [13] was “inactive” throughout. In addition, in [8], the viability is 106%.

As to `C[C@@H]1C(=O)NC2=Nc3cccc(Cl)c3CN21`, the Potency result in test [1] and in test [5] was “inactive” in each case.

In the case of `CC(C)NCC(O)c1cc(O)cc(O)c1` (centres undefined), the Potency entry in test [1] and in test [5] was “inactive” in each case.

With `CN1Cc2sccc2C(c2ccc(O)c(O)c2)C1` (centres undefined), the Potency entry in test [1], in test [2], in test [3] and in test [6] was “inactive” in each case.

Regarding `CCCCCC(O)CCCC(=O)O` (centres undefined), the Potency result in test [1] and in test [5] was “inactive” throughout.

Take `Clc1ccc2c(c1)C(N1CCNCC1)=Nc1ccccc1O2`: the Potency entry in test [1], in [14], in [5] and in test [15] was “inactive” throughout.

`CC(C)(C)OC(=O)N1CCN(c2ccc(NCc3ccc(-c4ccc(C#N)cc4)o3)nc2)CC1`: the Potency is 0.708 µM (active) in test [1]; 0.447 µM (active) in test [2]; 15.8 µM (active) in test [3]; 25.1 µM (active) in test [6]; 7.12 µM (active) in test [7]. Further, the Potency result in test [15] was “inactive”.

As for `C[C@H](NC(CCc1ccccc1)C(=O)O)C(=O)N1CCC[C@H]1C(=O)O` (some centres undefined), the Potency entry in test [1] and in test [5] was “inactive” each time.

Take `NC(N)=NCCCCN=C(N)N`: the Potency result in test [1] and in [5] was “inactive” each time.

On to `CC(C)(C)OC(=O)N1CCC(c2ccc(NCc3ccc(-c4ccc(C#N)cc4)o3)cc2)CC1`, for which the Potency in test [1] is 0.355 µM (active); in test [2], 0.112 µM (active); in test [3], 0.896 µM (active); in [4], 3.16 µM (active); in test [6], 8.91 µM (active); in [7] it was 12.7 µM (active). Further, the Potency result in test [15] was “inactive”.

As for `O=C1CCc2cc(OCCCCc3nnnn3C3CCCCC3)ccc2N1`, the Potency entry in test [1], in test [9], in test [11], in test [12], in test [13] and in [16] was “inactive” throughout. Further, the Potency in [2] is 0.631 µM (active); in [4], 0.631 µM (active); in [6] it was 7.94 µM (active); in test [8], 16.6 µM (active).

For the compound `CCOC(=O)C1CCN(c2ccc(NCc3ccc(-c4ccc(C#N)cc4)o3)cc2)CC1`, the Potency in test [1] was 0.355 µM (active); in test [2], 0.0355 µM (active); in [3] it was 0.634 µM (active); in test [4], 7.08 µM (active); in [6], 31.6 µM (active); in [7], 7.98 µM (active). The Potency result in test [14] was “inactive”.

As for `CC(=O)O[C@]1(C(C)=O)CC[C@H]2[C@@H]3C=C(Cl)C4=CC(=O)[C@@H]5C[C@@H]5[C@]4(C)[C@H]3CC[C@@]21C`, the Potency result in [1], in [14], in [5], in [15], in [9] and in test [16] was “inactive” throughout. In addition, the viability in test [8] is 80.8%.

Regarding `CC(C)(C)OC(=O)N1CCN(c2cnc(NCc3ccc(-c4ccc(C#N)cc4)o3)nc2)CC1`, the Potency is 1.12 µM (active) in test [1]; 2.24 µM (active) in [2]; 5.65 µM (active) in [3]; 15.8 µM (active) in [4]; 8.96 µM (active) in [6]; 10.1 µM (active) in [7]. In addition, in test [15], the Potency result is “inactive”.

As to `NC1CONC1=O` (centres undefined), the Potency result in test [1] and in [5] was “inactive” each time.

Consider `O=C1NC(O)=NC1(c1ccccc1)c1ccccc1`, for which the Potency result in test [1] and in test [5] was “inactive” in each case.

Turning to `N#Cc1ccc(-c2ccc(CNc3ccc(N4CCC(C(F)(F)F)CC4)cc3)o2)cc1`, the Potency in test [1] is 0.447 µM (active); in [2], 0.0357 µM (active); in test [3] it was 0.712 µM (active); in test [7], 6.34 µM (active). In addition, the Potency result in [14] and in test [6] was “inactive” throughout.

In the case of `COc1ccc(CN(CCN(C)C)c2ccccn2)cc1`, the Potency entry in test [1] and in test [5] was “inactive” throughout.

On to `Cc1cn([C@H]2C=C[C@@H](CO)O2)c(=O)[nH]c1=O`, for which the Potency entry in test [1] and in [5] was “inactive” each time.

Consider `O=C(O)/C=C/c1ccc(O)c(O)c1`, for which the Potency entry in [1], in test [2], in [3], in test [4], in [6] and in test [7] was “inactive” in each case.

As for `O=C(O)/C=C/c1cnc[nH]1`, the Potency result in [1] and in [5] was “inactive” in each case.

As for `Cc1ccc(S(=O)(=O)NC(=O)NN2CCCCCC2)cc1`, the Potency entry in test [1], in test [2], in test [4] and in test [7] was “inactive” in each case.

`CCC(NC(C)C)C(O)c1ccc(O)c(O)c1` (centres undefined): the Potency entry in test [1], in test [2], in test [3], in test [4] and in test [6] was “inactive” throughout.

Consider `CCN(CC)CCNC(=O)c1ccc(N)cc1`, for which the Potency entry in test [1], in test [2], in test [3], in test [4], in test [5] and in test [6] was “inactive” in each case. Moreover, the Potency result in test [15] and in [7] was “inactive” in each case.

On to `O=C1CC2(CCCC2)CC(=O)N1CCCCN1CCN(c2ncccn2)CC1`, for which the Potency entry in test [1] and in test [5] was “inactive” in each case.

As for `O=C1NCC2(CCN(CCc3ccccc3)CC2)O1`, the Potency entry in test [1] and in test [5] was “inactive” in each case.

For `CC(C)(C)OC(=O)N1CCN(c2ccc(NCc3ccc(-c4ccc(C#N)cc4)o3)cn2)CC1`, the Potency in test [1] is 0.398 µM (active); in [2] it was 0.0357 µM (active); in test [3] it was 6.31 µM (active); in [4], 7.08 µM (active); in [7], 2.25 µM (active). Further, the Potency result in [15] is “inactive”.

As to `O=C(O)CN(CCOCCOCCN(CC(=O)O)CC(=O)O)CC(=O)O`, the Potency entry in test [1], in test [2], in test [3], in [4], in test [6] and in [7] was “inactive” in each case.

Consider `CCN(CC)C(=O)c1ccc(O)c(OC)c1`, for which the Potency entry in test [1] and in test [5] was “inactive” each time.

`O=C(NOCC1CC1)c1cc(Br)c(F)c(F)c1Nc1ccc(I)cc1Cl`: the Potency result in [1] and in test [5] was “inactive” throughout.

Consider `NC(=O)c1ccccc1`, for which the Potency result in [1] and in test [5] was “inactive” each time.

Take `CC(C)C(=O)Nc1ccc([N+](=O)[O-])c(C(F)(F)F)c1`: the Potency entry in test [1], in [5], in [12], in [13] and in [16] was “inactive” throughout. Moreover, in test [8], the viability was 93.1%.

`CCCC(CCC)C(=O)O`: the Potency entry in test [1], in [5], in [9], in test [10], in test [11] and in [12] was “inactive” throughout. Besides, the Potency entry in test [13] and in [16] was “inactive” each time.

In the case of `CN[C@H]1CC[C@@H](c2ccc(Cl)c(Cl)c2)c2ccccc21`, the Potency result in [1] and in test [5] was “inactive” throughout. The values for the Potency in [9] and in [13] were 13.2 µM (active) and 18.6 µM (active), respectively.

On to `O=C1NC(=O)C(c2ccccc2)(c2ccccc2)N1`, for which the Potency result in [1] and in test [5] was “inactive” in each case.

As for `CC(=O)[C@]1(O)Cc2c(O)c3c(c(O)c2[C@@H](O[C@H]2C[C@H](N)[C@H](O)[C@H](C)O2)C1)C(=O)c1ccccc1C3=O`, the Potency result in test [1] is “inactive”. For the same compound, the Potency in test [8] is 0.468 µM (active); in test [9] it was 0.186 µM (active); in test [10] it was 0.0661 µM (active); in test [11], 0.186 µM (active); in test [12], 0.148 µM (active); in [13], 0.186 µM (active). For the same compound, in test [16], the Potency is 0.235 µM (active).
